GALR2 blocker – blocks the human galanin receptor 2 | hit rate 0.39% among 140,000 | inhibition, % at 4 µM | GALR2-expressing cells, antagonist mode | O43603; in the data active = inhibition above about 27%;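 note: cells stimulated with galanin 1-16 at roughly its EC80; 0% = agonist challenge control and 100% = basal control without agonist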
Target sequence (O43603 whole entry, looked up): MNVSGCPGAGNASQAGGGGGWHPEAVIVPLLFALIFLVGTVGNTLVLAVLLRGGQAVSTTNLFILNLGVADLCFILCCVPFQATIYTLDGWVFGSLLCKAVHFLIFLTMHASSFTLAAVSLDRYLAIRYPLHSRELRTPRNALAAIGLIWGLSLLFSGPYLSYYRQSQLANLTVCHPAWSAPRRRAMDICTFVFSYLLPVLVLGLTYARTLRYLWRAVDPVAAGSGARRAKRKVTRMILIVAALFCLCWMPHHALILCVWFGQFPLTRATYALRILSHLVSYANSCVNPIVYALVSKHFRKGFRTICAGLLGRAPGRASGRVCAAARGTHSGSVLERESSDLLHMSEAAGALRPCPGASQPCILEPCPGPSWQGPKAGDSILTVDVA
GALR2 ag – GALR2 (human) receptor agonism. O43603. GALR2-expressing cells, agonist activation read-out. activation, % (no concentration beside the values). hit rate 0.48% among 140,000; in the data active = activation above about 5%, passing the limit was not always enough;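 note: 0% = vehicle buffer wells and 100% = reference agonist at full effect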
MRP resist rev – MRP-mediated drug resistance reversal; H69AR cells + 2 uM doxorubicin, CellTiter-Glo, 72 h; differential viability (reversal), % at 10 µM; hit rate 0.04% among 85,000; AID 602;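 active = viability drop by adding the cancer drug above about 55%, with treated viability meeting a 40% cutoff, limit read from the data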;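 note: viability without doxorubicin minus viability with 2 µM doxorubicin for each compound; larger differential means the compound sensitizes cells more to doxorubicin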
MRP1 act – MRP-1 activation | H69AR cells + doxorubicin, viability rescue, CellTiter-Glo | hit rate 0.61% among 140,000 | viability increase, % at 10 µM | AID 799;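 active = viability gain under doxorubicin at or above a set limit, the compound median plus 3 SD, cut at about 4.7% in these data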;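 note: MRP-1 overexpressing cells given doxorubicin 25 µM after compound pretreatment; 18-22 h compound pretreatment then 72 h with doxorubicin before readout; 0% = doxorubicin-only wells and 100% = vehicle-treated cells without doxorubicin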
S1P2 agonist – agonists of human S1P2 receptor; S1P2-expressing cell line, agonist reporter read-out; activation, % at 4.5 µM; hit rate 0.46% among 97,000; in the data active = activation above about 16%;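 note: 0% = vehicle low control and 100% = maximal reference agonist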
S1P2 blocker – S1P2 (human) receptor antagonism | AID 736 | hit rate 0.21% among 97,000 | cell-based S1P2 antagonist assay, inhibition at 5 uM | inhibition, % at 5 µM; in the data active = inhibition above about 45%;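 note: CRE beta-lactamase reporter cells expressing human S1P2 stimulated with S1P; 0% = agonist at EC80 alone and 100% = agonist plus reference antagonist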
GALR2 agon conf – confirmation of human galanin receptor 2 (GALR2) agonists. hit rate 10% among 460. shares compounds with GALR2 ag. activation, % at 5.6 µM. AID 864. GALR2-expressing cells, agonist activation; in the data active = activation above about 8.4%;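 note: 0% = buffer-only vehicle wells and 100% = full reference agonist response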
BLA act counter – counter-screen for GALR2 agonists: beta-lactamase reporter activators; shares compounds with GALR2 ag; CHO NFAT-bla reporter, beta-lactamase FRET activation; activation, % at 5.6 µM; hit rate 10% among 460;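 active = activation above the screen-wide mean activation plus 3 SD, cut at about 8% in these data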;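 note: 0% = DMSO with PBS wells and 100% = thapsigargin positive control wells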
* = called active by the depositor; . = no result shown. Only some compounds are listed: those with a hit (about 1.8% of all), similar ones and a draw of the others.

SMILES	GALR2 blocker	GALR2 ag	MRP resist rev	MRP1 act	S1P2 agonist	S1P2 blocker	GALR2 agon conf	BLA act counter
CCN(CC)c1ccc2cc(S(=O)(=O)c3ccc(Cl)cc3)c(=O)oc2c1	-15	43*	.	-2	.	.	16*	29*
COc1ccc(N2CCn3c2nc2c3c(=O)n(CCCc3ccccc3)c(=O)n2C)c(OC)c1	0	-1	31	2	-4	58*	.	.
CC(=O)c1cnc(Nc2nc(C)c3cccc(C)c3n2)nc1C	.	.	4	.	.	.	.	.
Cc1ccc(NC(=O)C2C3CC4OC(=O)C2C4C3)cc1Cl (stereo not given)	1	38*	19	-4	-7	-10	0	0
N#C/C(C(=O)N1CCOCC1)=C1/SC(Cc2ccccc2)C(=O)N1c1ccccc1 (stereo not given)	1	-3	5	3	-6	7	.	.
Cc1ccc(NC(=O)CCC(=O)NNC(=O)c2ccco2)cc1C	7	18*	.	-3	-11	7	-1	-1
COc1ccc(CNC(=O)C2=C(C)C(=O)OC23CCC(C)CC3)cc1 (stereo not given)	-4	-3	18	-3	-1	-9	.	.
COc1cc(C2NC(=O)C(C#N)=C(S)N2c2ccc(C)cc2)ccc1OC(C)C (stereo not given)	-8	91*	-11	-4	-3	-6	-1	-2
Cc1n[nH]c(C)c1N1C(=O)c2cccc3c(N4CCCCCC4)ccc(c23)C1=O	18	1	-3	-3	-10	33	.	.
CCN(CC)S(=O)(=O)c1cccc(NC(=O)COC(=O)C2COc3ccccc3O2)c1 (stereo not given)	-12	0	.	-1	.	.	.	.
Cc1onc(-c2c(Cl)cccc2Cl)c1C(=O)n1nnc2ccccc21	-2	-1	-28	0	-1	3	.	.
COc1ccc(NC(=O)C2=C(C)C(=O)OC23CCC(C)CC3)cc1Cl (stereo not given)	-24	84*	5	-3	-1	-8	-1	-1
Cc1cc(C)cc(NC(=O)c2oc3ccccc3c2COc2ccccc2)c1	3	-1	.	5.2*	.	.	.	.
CC(=O)Nc1nc2ccc(-c3nc4ccccc4o3)cc2s1	-2	-1	.	-3	-11	-2	.	.
COC(=O)c1ccc(NC(=O)c2sc3nc(-c4ccccc4)cn3c2C)cc1	12	-3	-19	-2	-6	47*	.	.
Cc1ccc(-c2cc(C(=O)NCc3cccnc3)no2)cc1	-11	-1	.	-1	-9	2	.	.
Cc1c(N)cccc1-c1nc2ccccc2[nH]1	20	-1	9	-1	-3	-19	.	.
Cc1cc(C)c2c(N)c(C(=O)NCC3CCCCC3)sc2n1	3	28*	2	0	-4	-21	0	0
CCCCCCc1cc2cc(S(=O)(=O)c3ccc(C)cc3)c(=O)oc2cc1O	-16	45*	.	-1	.	.	15*	42*
FC(F)(F)c1nc(-c2ccncc2)ncc1-c1nnnn1-c1ccccc1	-9	-2	.	-3	-10	24	.	.
Cc1ccc(Nc2nc(-c3c(C)nc4ncccn34)cs2)cc1	19	-2	.	-5	-9	11	.	.
Cn1c(SCCS(=O)(=O)c2ccc(Cl)cc2)nnc1-c1ccccc1	11	-3	3	-3	-7	-8	.	.
O=C(CN1CCCCC1)Nc1cc(Cl)ccc1Cl	1	180*	20	-2	-7	-25	-1	0
COc1ccc(C(=O)N2CCC(O)(c3ccc(F)cc3)CC2)cc1OC	-6	98*	-15	0	-5	-30	0	-3
COc1cc(CC(NC(C)=O)C(=O)NC2CCN(c3c(Cc4ccccc4)c(C)nc4ncnn34)CC2)cc(OC)c1 (stereo not given)	4	-1	.	-2	.	.	.	.
SMILES	GALR2 blocker	GALR2 ag	MRP resist rev	MRP1 act	S1P2 agonist	S1P2 blocker	GALR2 agon conf	BLA act counter
N=c1oc2cc(O)ccc2cc1C(=O)Nc1nc2ccccc2s1	-37	25*	.	4	.	.	36*	94*
CCOC(=O)/C(C#N)=C/c1ccc(OC)c(OC)c1	-20	16*	12	0	-2	-39	-1	-3
CC(C)n1c(SCC(=O)N2CCCc3ccccc32)nc2c1c(=O)n(C)c(=O)n2C	.	.	5	.	.	.	.	.
COC(=O)C1=C(C)OC(N)=C(C#N)C1c1ccccc1 (stereo not given)	1	-1	-2	-1	-4	1	.	.
CC(=O)NC1=C(N(C)C2CCS(=O)(=O)C2)C(=O)c2ccccc2C1=O (stereo not given)	0	36*	.	-4	.	.	-1	-2
CCOC(=O)N1CCN(C(=O)CSCc2ccccc2Cl)CC1	-9	-1	.	-3	.	.	.	.
COc1cc(NC(=O)c2ccc(Cl)cc2Cl)ccc1-c1cc2ccccc2oc1=O	-14	13*	.	-4	4	23	6	2
Cn1ccnc1SCC(=O)N(C1CCCCC1)C1CCCCC1	-15	0	3	-1	-3	11	.	.
Cc1cc(C)nc(N/C(=N\S(=O)(=O)Cc2ccccc2)Nc2ccccc2Br)n1	0	-1	.	-1	.	.	.	.
CCn1cc(C(=O)NC(C)C23CC4CC(CC(C4)C2)C3)cn1 (stereo not given)	-4	1	.	0	.	.	.	.
CC1=C(C)CC(C(=O)NNC(=O)c2cccc(Cl)c2)C(C(=O)O)C1 (stereo not given)	6	8.2*	.	5	.	.	-1	-1
Cn1cccc1Cc1nnc(SCC(=O)NC2CCCC2)n1-c1ccc(F)cc1	5	-4	15	0	-2	0	.	.
O=C(Nc1ccc(Br)cc1)c1ccc(N2C(=O)C3CC=C(Cl)CC3C2=O)cc1 (stereo not given)	9	12*	0	-2	-1	21	0	-4
COC(=O)Cc1c(C)c2cc(Cl)c(OC(=O)c3ccco3)cc2oc1=O	13	13*	9	-1	5	-13	1	3
O=C(CCN1C(=O)S/C(=C/c2ccc(Cl)cc2)C1=O)N1CCOCC1	5	-1	.	-3	.	.	.	.
O=C(CSc1nc2c([nH]c3ccccc32)c(=O)n1-c1cccc(Cl)c1)N1CCOCC1	3	13*	-8	-4	13	5	6	1
Cc1nnc2n(Cc3ccccc3)c(=O)c3c4c(sc3n12)CN(Cc1ccccc1)CC4	.	.	25	.	.	.	.	.
Nc1nonc1C(=O)NCCNCc1ccccc1OCc1ccccc1F	6	-2	0	-1	-2	2	.	.
CC(=O)c1ccc2c3c(cccc13)C(=O)N(c1c(C)nn(C)c1C)C2=O	-2	20*	-1	-1	-3	-9	-1	-1
O=[N+]([O-])c1cccc(/C=N/N2CCN(c3ccccn3)CC2)c1	-5	0	.	3	.	.	.	.
